These results are taken from ChEMBL document CHEMBL3433997, “St. Jude Leishmania screening dataset” (2016).

Structures are written as SMILES.

The target in the first test is Solute carrier family 2, facilitated glucose transporter member 1 (Homo sapiens) (UniProt P11166). The test can be described thus: ST_JUDE_LEISH: Cytotoxicity at 2uM final concentration against transgenic Leishmania Mexicana promastigotes LmGLUT1 that are glucose transport deficient and complemented with the human glucose transporter GLUT1. Activity is measured by DNA content using SYBR green in vitro. It is filed as functional.
Chain of Solute carrier family 2, facilitated glucose transporter member 1 (Homo sapiens) (P11166 whole entry): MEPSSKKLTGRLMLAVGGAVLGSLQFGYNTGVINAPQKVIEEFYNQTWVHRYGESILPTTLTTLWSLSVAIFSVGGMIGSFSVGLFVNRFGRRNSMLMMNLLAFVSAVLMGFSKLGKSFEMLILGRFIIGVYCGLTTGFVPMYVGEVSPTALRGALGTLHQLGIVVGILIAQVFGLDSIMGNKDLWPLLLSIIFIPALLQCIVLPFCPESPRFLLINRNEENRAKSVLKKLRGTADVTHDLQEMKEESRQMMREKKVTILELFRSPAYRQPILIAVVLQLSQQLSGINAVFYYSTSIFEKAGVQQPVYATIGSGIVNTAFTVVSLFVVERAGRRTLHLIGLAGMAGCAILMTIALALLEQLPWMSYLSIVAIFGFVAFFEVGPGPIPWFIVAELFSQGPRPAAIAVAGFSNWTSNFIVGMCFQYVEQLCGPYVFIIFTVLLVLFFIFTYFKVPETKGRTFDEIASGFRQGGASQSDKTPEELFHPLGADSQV
Take `CCCCCCCN1CC[C@@H](CCCc2ccnc3ccc(OCCN4CCNCC4)cc23)[C@@H](CC)C1`: the inhibition came to 5.11%.
Consider `CCOc1ccc2c(N/N=C/c3cccc([N+](=O)[O-])c3)cc(C)nc2c1`, for which the inhibition was determined as 5.98%.
`O=C(c1cc(-c2ccco2)n[nH]1)N1CCN(S(=O)(=O)c2ccc(Br)cc2)CC1`: the inhibition is 10.8%.
As to `Cc1cc(=NN=Cc2ccccc2F)c2cc(C(F)(F)F)ccc2[nH]1`, the inhibition amounted to 1.67%.
Consider `COc1ccc2ncc(F)c(CCN3CC[C@H](NC(=O)c4ccc5c(n4)NC(=O)CS5)[C@H](O)C3)c2n1`, for which the inhibition came out at 10.7%.
For the molecule `Oc1cc2ccccc2cc1CNC1CCCCC1`, the inhibition was found to be 1.31%.
In the case of `Cc1cccc(CN2CCC(Oc3ccc(NC(=O)c4cccs4)cc3Cl)CC2)n1`, the inhibition amounted to 5.76%.
`Nc1ccc2nc(C=Cc3ccc(Cl)cc3)[nH]c2c1`: the inhibition is 3.56%.
For the molecule `Cc1ccc(NS(=O)(=O)c2cccs2)cc1-c1cccc(C(=O)Nc2ccc(F)cc2)c1`, the inhibition was 2%.
Turning to `CC(Oc1ccc(NC(=O)c2cccs2)cc1)C(=O)c1ccc(Cl)cc1` (stereo not given), the inhibition worked out at 11.3%.
Take `O=C(Nc1cccc(-c2nn3ccccc3c2-c2ccnc(Nc3cccc(F)c3)n2)c1)c1c(F)ccc(F)c1Cl`: the inhibition is 9.38%.
Turning to `NCc1cccc(-c2ccccc2CNC2CCN(Cc3ccccc3)CC2)c1`, the inhibition stood at 6%.
Same read-out and setting: the result for `CC(C)c1cc(Oc2c(I)cc(CCCc3ncc[nH]3)cc2I)ccc1O` reads 9.35%; that for `CC(=O)Nc1ccc(CN2CCc3ccc(NS(=O)(=O)c4ccc(-c5cccc(C(F)(F)F)c5)cc4)cc3CC2)s1`, 2.54%.
With `COc1cc2nc(N3CCC(CNC(=O)c4cccc5cc[nH]c45)CC3)nc(N)c2cc1OC`, the inhibition is 6.26%.
Regarding `CCCCCCNC(=O)C(N)CCCC(N)C(=O)NCCCCCC` (stereo not given), the inhibition was 6.05%.
On to `CN(C)Cc1ccc2cc(NC(=O)c3ccc(-c4ccc(Cl)cc4)cc3)ccc2c1`, for which the inhibition is -1.97%.
Regarding `CN1CCCN(Cc2cccc(-c3ccc(NC(=O)c4cccc(Cl)c4)cc3)c2)CC1`, the inhibition stood at 71.1%.
On the same count and under the same terms, the result for `CC(C)C(=O)NC(c1cccs1)c1cc(Cl)c2cccnc2c1O` (stereo not given) reads 1.65%.
Same read-out and setting: the result for `COc1c(F)ccc2ncc(Cl)c(CCN3CCC(NCc4ccc5c(n4)NC(=O)CS5)CC3)c12` reads 6.45%.
As to `Cc1cc(NCCC(=O)NCc2cccc(F)c2)nc(NCCc2ccc(F)cc2)n1`, the inhibition is 5.01%.
`O=C(Nc1ccc([N+](=O)[O-])cc1)c1nn(-c2ccccc2)cc1/N=C/c1cccc(O)c1`: the inhibition is -0.62%.
Same read-out and setting: as for `Cc1ccc(C(=O)Nc2ccc(Cl)c(N3CCN(CCc4ccccc4)CC3)c2)cc1`, the figure is 4.14%; as for `CCCc1cc(Cc2cnc(N)nc2N)cc(CCC)c1OCCCCCC(=O)OCC`, 4.7%.
As for `CCn1c(SCC(=O)Nc2cc(C(F)(F)F)ccc2Cl)nc2ccccc2c1=O`, the inhibition is 1.69%.
In the case of `N#Cc1ccc(-c2ccc3nc(N4CCCN(C5CCC5)CC4)ccc3c2)cc1`, the inhibition was 6.14%.
Take `O=C(Nc1ccc(C(=O)Oc2ccc(-c3ccccc3)cc2)cc1)N[C@@H](Cc1ccc(O)cc1)C(=O)NC1CCN(Cc2ccc(O)cc2)C1` (stereo not given in full): the inhibition was determined as 2.56%.
The same measure, in the same setting: the result for `CC(=O)Nc1cccc(C(=O)Nc2nc3ccc(-c4cc(=O)[nH]c(Nc5ccccc5Cl)n4)cc3[nH]2)c1` reads 4.21%.
Consider `CC1(C)N=C(N)N=C(N)N1c1cccc(I)c1`, for which the inhibition is 0.23%.
`CN1CCN(c2ccnc3cc4ccccc4cc23)CC1`: the inhibition is -3.09%.
Still for that read-out and setting: the result for `O=C(Nc1ccccc1)N(Cc1ccc(-c2ccc(CNCc3ccc4c(c3)OCO4)cc2)cc1)C1CCN(Cc2ccccc2)CC1` reads 0.62%.
For `CN(Cc1cccc(F)c1)C1CCN(c2cc(NC(=O)c3ccc(F)cc3)ccn2)C1` (stereo not given), the inhibition amounted to 2.33%.
Still for that read-out and setting: the result for `COc1cc(C)ccc1N1CCN(CCCCNC(=O)c2ccc(NC(=O)c3ccc(Cl)cc3)cc2)CC1` reads 6.85%; that for `NOCCCOc1ccc(Cl)cc1`, 4.86%.
The same measure, in the same setting: the result for `COc1ccc(CC(Cc2ccc(OC)cc2)NCC(O)c2cccc(Cl)c2)cc1` (stereo not given) reads 2.03%; that for `O=C1C(=Cc2cc(Cc3ccccc3)ccc2O)SC(=S)N1Cc1ccccc1`, 8.42%; that for `COc1ccc(CNC2Cc3ccccc3C2)cc1-c1cccc(S(=O)(=O)NCCN2CCCC2)c1`, 4.54%.
In the case of `COc1ccc2nccc([C@@H](O)CN3CCC(NCc4cc5cc(OC(F)(F)F)ccc5[nH]4)CC3)c2c1`, the inhibition stood at 9.94%.
With `O=c1cc(N2CCCNCC2)c(Cl)nn1Cc1ccc(NS(=O)(=O)c2ccc(Oc3ccccc3)cc2)cc1`, the inhibition amounted to 10.6%.
Take `CCCCOc1cc2ncc(C(=O)OCC)c(O)c2cc1OCCCC`: the inhibition turned out to be 0.09%.

The target of the next test is Hexose transporter 1 (Plasmodium falciparum) (UniProt O97467). The test can be described thus: ST_JUDE_LEISH: Cytotoxicity at 2uM final concentration against transgenic Leishmania Mexicana promastigotes LmPfHT that are glucose transport deficient and complemented with the Plasmodium falciparum hexose transporter. Activity is measured by DNA content using SYBR green in vitro. It is filed as functional.
On to `CCCCCCCN1CC[C@@H](CCCc2ccnc3ccc(OCCN4CCNCC4)cc23)[C@@H](CC)C1`, for which the inhibition is 4.74%.
Same read-out and setting: as for `CCOc1ccc2c(N/N=C/c3cccc([N+](=O)[O-])c3)cc(C)nc2c1`, the figure is 4.85%.
For the molecule `O=C(c1cc(-c2ccco2)n[nH]1)N1CCN(S(=O)(=O)c2ccc(Br)cc2)CC1`, the inhibition was 10.2%.
As to `Cc1cc(=NN=Cc2ccccc2F)c2cc(C(F)(F)F)ccc2[nH]1`, the inhibition was 3.04%.
Same read-out and setting: the result for `COc1ccc2ncc(F)c(CCN3CC[C@H](NC(=O)c4ccc5c(n4)NC(=O)CS5)[C@H](O)C3)c2n1` reads 9.73%; that for `Oc1cc2ccccc2cc1CNC1CCCCC1`, 1.41%; that for `Cc1cccc(CN2CCC(Oc3ccc(NC(=O)c4cccs4)cc3Cl)CC2)n1`, 3.92%.
`Nc1ccc2nc(C=Cc3ccc(Cl)cc3)[nH]c2c1`: the inhibition amounted to 3.93%.
For the molecule `Cc1ccc(NS(=O)(=O)c2cccs2)cc1-c1cccc(C(=O)Nc2ccc(F)cc2)c1`, the inhibition was 3.65%.
For `CC(Oc1ccc(NC(=O)c2cccs2)cc1)C(=O)c1ccc(Cl)cc1` (stereo not given), the inhibition turned out to be 10%.
On to `O=C(Nc1cccc(-c2nn3ccccc3c2-c2ccnc(Nc3cccc(F)c3)n2)c1)c1c(F)ccc(F)c1Cl`, for which the inhibition came out at 10.4%.
Take `NCc1cccc(-c2ccccc2CNC2CCN(Cc3ccccc3)CC2)c1`: the inhibition is 5.52%.
`CC(C)c1cc(Oc2c(I)cc(CCCc3ncc[nH]3)cc2I)ccc1O`: the inhibition worked out at 9.42%.
On to `CC(=O)Nc1ccc(CN2CCc3ccc(NS(=O)(=O)c4ccc(-c5cccc(C(F)(F)F)c5)cc4)cc3CC2)s1`, for which the inhibition was found to be 2.18%.
Regarding `COc1cc2nc(N3CCC(CNC(=O)c4cccc5cc[nH]c45)CC3)nc(N)c2cc1OC`, the inhibition worked out at 4.21%.
In the case of `CCCCCCNC(=O)C(N)CCCC(N)C(=O)NCCCCCC` (stereo not given), the inhibition was 5.65%.
Consider `CN(C)Cc1ccc2cc(NC(=O)c3ccc(-c4ccc(Cl)cc4)cc3)ccc2c1`, for which the inhibition is 3.04%.
Regarding `CN1CCCN(Cc2cccc(-c3ccc(NC(=O)c4cccc(Cl)c4)cc3)c2)CC1`, the inhibition was 80%.
`CC(C)C(=O)NC(c1cccs1)c1cc(Cl)c2cccnc2c1O` (stereo not given): the inhibition was 1.13%.
Turning to `COc1c(F)ccc2ncc(Cl)c(CCN3CCC(NCc4ccc5c(n4)NC(=O)CS5)CC3)c12`, the inhibition worked out at 6.77%.
Same read-out and setting: as for `Cc1cc(NCCC(=O)NCc2cccc(F)c2)nc(NCCc2ccc(F)cc2)n1`, the figure is 3.24%.
On the same count and under the same terms, as for `O=C(Nc1ccc([N+](=O)[O-])cc1)c1nn(-c2ccccc2)cc1/N=C/c1cccc(O)c1`, the figure is -1.47%; as for `Cc1ccc(C(=O)Nc2ccc(Cl)c(N3CCN(CCc4ccccc4)CC3)c2)cc1`, 8.02%.
Still for that read-out and setting: the result for `CCCc1cc(Cc2cnc(N)nc2N)cc(CCC)c1OCCCCCC(=O)OCC` reads 2.93%; that for `CCn1c(SCC(=O)Nc2cc(C(F)(F)F)ccc2Cl)nc2ccccc2c1=O`, 3.62%.
In the case of `N#Cc1ccc(-c2ccc3nc(N4CCCN(C5CCC5)CC4)ccc3c2)cc1`, the inhibition came out at 7%.
For the molecule `O=C(Nc1ccc(C(=O)Oc2ccc(-c3ccccc3)cc2)cc1)N[C@@H](Cc1ccc(O)cc1)C(=O)NC1CCN(Cc2ccc(O)cc2)C1` (stereo not given in full), the inhibition is 2.9%.
On the same count and under the same terms, the result for `CC(=O)Nc1cccc(C(=O)Nc2nc3ccc(-c4cc(=O)[nH]c(Nc5ccccc5Cl)n4)cc3[nH]2)c1` reads 2.23%; that for `CC1(C)N=C(N)N=C(N)N1c1cccc(I)c1`, -0.04%; that for `CN1CCN(c2ccnc3cc4ccccc4cc23)CC1`, -3.08%.
The same measure, in the same setting: as for `O=C(Nc1ccccc1)N(Cc1ccc(-c2ccc(CNCc3ccc4c(c3)OCO4)cc2)cc1)C1CCN(Cc2ccccc2)CC1`, the figure is -0.02%.
For the molecule `CN(Cc1cccc(F)c1)C1CCN(c2cc(NC(=O)c3ccc(F)cc3)ccn2)C1` (stereo not given), the inhibition was -0.57%.
`COc1cc(C)ccc1N1CCN(CCCCNC(=O)c2ccc(NC(=O)c3ccc(Cl)cc3)cc2)CC1`: the inhibition was found to be 6.83%.
`NOCCCOc1ccc(Cl)cc1`: the inhibition is 3.73%.
As to `COc1ccc(CC(Cc2ccc(OC)cc2)NCC(O)c2cccc(Cl)c2)cc1` (stereo not given), the inhibition came to 0.72%.
Consider `O=C1C(=Cc2cc(Cc3ccccc3)ccc2O)SC(=S)N1Cc1ccccc1`, for which the inhibition was 7.14%.
As for `COc1ccc(CNC2Cc3ccccc3C2)cc1-c1cccc(S(=O)(=O)NCCN2CCCC2)c1`, the inhibition worked out at 1.69%.
Regarding `COc1ccc2nccc([C@@H](O)CN3CCC(NCc4cc5cc(OC(F)(F)F)ccc5[nH]4)CC3)c2c1`, the inhibition is 10.4%.
As to `O=c1cc(N2CCCNCC2)c(Cl)nn1Cc1ccc(NS(=O)(=O)c2ccc(Oc3ccccc3)cc2)cc1`, the inhibition stood at 8%.
Take `CCCCOc1cc2ncc(C(=O)OCC)c(O)c2cc1OCCCC`: the inhibition stood at 0.46%.
